rCAG binder = binds r(CAG) RNA repeats; inhibition, % at 3 µM; AID 651821; r(CAG) RNA repeat, TO-PRO-1 dye displacement fluorescence; hit rate 1.3% among 370,000;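 active = inhibition above the plate cutoff, the mean of all test compounds on that plate plus 3 SD, cut at about 35% in these data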;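 also: 0% = DMSO alone and 100% = 100 µM mitoxantrone as full dye displacement; higher means more dye released from RNA so lower well fluorescence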
Pemphigus Ab inh = inhibitors of pemphigus antibody binding to human desmoglein-3 | P32926 | DSG3-coupled beads, scFv-anti-DSG3-GFP binding, flow cytometry; active compounds read low | binding (percent of control), % at 10 µM | hit rate 0.48% among 310,000;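 active = binding more than 3 SD below its plate's average and above zero; inconclusive = below that plate limit but binding exactly zero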;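 also: hits lower antibody fragment binding to DSG3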
Target sequence (P32926 whole entry, looked up, the tested form may be a part): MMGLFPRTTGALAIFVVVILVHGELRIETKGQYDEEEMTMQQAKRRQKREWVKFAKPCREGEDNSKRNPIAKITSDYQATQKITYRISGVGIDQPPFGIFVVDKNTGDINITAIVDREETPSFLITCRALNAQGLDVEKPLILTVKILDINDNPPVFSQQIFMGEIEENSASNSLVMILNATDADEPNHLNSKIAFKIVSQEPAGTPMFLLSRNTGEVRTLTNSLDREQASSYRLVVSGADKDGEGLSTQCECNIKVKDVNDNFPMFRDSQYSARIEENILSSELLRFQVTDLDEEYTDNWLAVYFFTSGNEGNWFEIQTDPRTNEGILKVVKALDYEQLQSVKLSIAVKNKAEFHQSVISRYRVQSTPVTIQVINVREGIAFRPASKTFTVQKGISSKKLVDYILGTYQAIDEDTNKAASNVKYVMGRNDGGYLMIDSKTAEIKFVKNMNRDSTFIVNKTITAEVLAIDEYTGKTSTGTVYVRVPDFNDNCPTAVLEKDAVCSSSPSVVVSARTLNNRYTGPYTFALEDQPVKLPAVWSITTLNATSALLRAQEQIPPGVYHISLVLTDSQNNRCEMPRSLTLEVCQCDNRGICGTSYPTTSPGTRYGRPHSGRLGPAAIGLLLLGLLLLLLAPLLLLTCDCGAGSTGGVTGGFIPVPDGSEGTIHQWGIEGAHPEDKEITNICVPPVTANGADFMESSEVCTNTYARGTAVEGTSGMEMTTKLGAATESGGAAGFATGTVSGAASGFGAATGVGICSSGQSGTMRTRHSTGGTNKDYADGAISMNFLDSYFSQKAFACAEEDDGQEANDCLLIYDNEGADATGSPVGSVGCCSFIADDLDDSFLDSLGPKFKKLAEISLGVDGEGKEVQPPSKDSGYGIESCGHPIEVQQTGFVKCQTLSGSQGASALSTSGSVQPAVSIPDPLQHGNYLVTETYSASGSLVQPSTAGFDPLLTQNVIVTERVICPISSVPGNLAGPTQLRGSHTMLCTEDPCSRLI
ADAM17 inh = inhibitors of human ADAM17. P78536. recombinant ADAM17, EDANS/DABCYL FRET peptide cleavage. inhibition, % at 6.95 µM. hit rate 0.83% among 370,000. AID 720648;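 active = inhibition above the mean of compounds lying between control limits plus 3 SD, set per campaign, cut at about 8.5% in these data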;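 also: 0% = DMSO-only wells as the low control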
proKLK7 act = activators of human kallikrein-7 zymogen | purified proKLK7, EDANS-DABCYL substrate fluorescence; 100% is mature enzyme control, 0% vehicle | P49862 | activation, % at 7 µM | AID 652039 | hit rate 0.9% among 370,000;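 active = activation above the mean of all tested compounds plus 3 SD, computed per campaign excluding outliers beyond control limits, cut at about 13% in these data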
MPTP inh = blocks calcium-induced mitochondrial swelling | isolated mouse mitochondria, Ca2+ swelling absorbance, 30 min | inhibition, % at 10 µM | hit rate 1.4% among 360,000 | AID 602449;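 active = inhibition of 50% or more, scaled per plate between neutral and stimulator controls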;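 also: 0% = DMSO wells given calcium and 100% = 1 mM EGTA wells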
ADAM10 inh = ADAM10 inhibition, QFRET primary screen. O14672. recombinant ADAM10, EDANS/DABCYL FRET peptide cleavage, 3 h. inhibition, % at 7 µM. hit rate 0.62% among 370,000. AID 720582;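 active = inhibition above a per-campaign cutoff equal to the mean of compounds falling between control-based bounds plus 3 SD, cut at about 20% in these data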;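 also: 0% = DMSO wells while the 100% control is not disclosed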
ADAM10 confirm = confirmation of inhibitors of human ADAM10. AID 743208. ADAM10 QFRET peptide cleavage, EDANS fluorescence. hit rate 1% among 2,100. shares compounds with ADAM10 inh. inhibition, % at 6.95 µM;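 active = inhibition above about 20% chosen separately for each screening run, limit read from the data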;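 also: 0% = DMSO wells and 100% = marimastat wells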
ADAM17 ctr = counter-screen for ADAM10 exosite inhibitors: inhibitors of human ADAM17 | inhibition, % at 6.95 µM | ADAM17 QFRET peptide cleavage, EDANS fluorescence | shares compounds with ADAM10 inh | hit rate 0.5% among 2,100;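 active = mean triplicate inhibition above the solvent-only control wells' mean plus 3 SD, cut at about 12% in these data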;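 also: 0% = DMSO wells and 100% = marimastat wells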
The depositor's hits bear a star; ? = inconclusive; . = no result given. Rows were chosen to be rich in hits. Some 4.7% of all compounds tested hit in one or more screens of this group.

SMILES	rCAG binder	Pemphigus Ab inh	ADAM17 inh	proKLK7 act	MPTP inh	ADAM10 inh	ADAM10 confirm	ADAM17 ctr
Cc1ccnc(NCc2cccc3ccccc23)c1	-3	97	2	0	0	23*	2	0
O=C1CSC(c2cccc(F)c2)N1c1c(F)cccc1F (stereo not given)	2	103	1	0	1	23*	0	0
COc1ccc(OCC(=O)NNC(=O)c2ccc3c(=O)n4c(nc3c2)CCC4)cc1	1	101	-1	0	-2	71*	2	0
Cc1ccccc1-n1nc(-c2ccc(N)cc2)cc1N	9	117	6	-2	1	42*	3	0
COc1cccc(C=C(C(C)=O)C(=O)c2ccccc2)c1	3	.	1	0	0	-1	.	.
O=c1[nH][nH]c2c1C(c1ccc(F)cc1)OC(CCc1ccccc1)C2 (stereo not given)	18	.	7	0	-5	20*	3	1
CC(=O)Nc1cccc(C(=O)Nc2ccccc2C(=O)O)c1	6	87	-4	0	0	-6	.	.
Cc1ccc(/C=N/NC(=O)CSc2nnc(-c3ccccc3)n2-c2ccc(Cl)cc2)o1	3	.	8	0	12	27*	2	1
C[C@@H]1CN([C@H](C)CO)S(=O)(=O)c2ccc(C#Cc3ccccc3)cc2O[C@H]1CN(C)C(=O)Nc1ccc2c(c1)OCO2	15	.	6	-1	0	20*	9	3
COc1ccc(/C=N/NC(=O)c2ccncc2)c(OC)c1	0	99	-4	-2	-1	-8	.	.
COc1cccc(CN(C(=O)Cc2c[nH]c3ccccc23)C(C(=O)NC2CCCCC2)c2cccs2)c1 (stereo not given)	10	104	8	0	6	12	.	.
COc1ccc(C)cc1NS(=O)(=O)c1ccc(NC(=O)CN(c2cc([N+](=O)[O-])ccc2C)S(C)(=O)=O)cc1	21	119	9.1*	-1	-1	23*	5	1
C/C(C=NNC(=O)c1cc(-c2ccc(C)c(C)c2)n[nH]1)=C/c1ccco1	20	.	-1	-1	.	-7	.	.
O=C(Nc1ccc(OCC(F)(F)C(F)F)c(C(F)(F)F)c1)c1ccccc1	1	105	7	1	4	24*	3	0
CCOC(=O)c1c(CN2CCN(c3ccccc3)CC2)oc2cc(Br)c(O)cc12	3	95	7	1	1	21*	5	2
COc1cc(CC(=O)OCC(=O)Nc2cccc([N+](=O)[O-])c2)cc(OC)c1OC	-3	103	-2	0	2	7	.	.
COC(=O)N1C[C@H](OCc2cn(-c3cc(Cl)cc(Cl)c3)nn2)[C@H](OCc2cn(-c3cc(Cl)cc(Cl)c3)nn2)C[C@@H]1c1ccccc1Br	4	.	-1	1	.	1	.	.
Cc1[nH]c(N=Nc2ccccc2)nc1N=Nc1ccccc1	5	103	5	0	47	21*	0	1
COc1ccc(CCNc2cc(N3CCN(C(=O)c4ccccc4F)CC3)ccc2[N+](=O)[O-])cc1OC	2	98	1	0	40	6	.	.
CCOC(=O)[C@H]1[C@H]2COc3ccc(C)cc3[C@@H]2N2C(=O)CN(Cc3ccc(C)cc3)C(=O)[C@@]12C	-5	113	1	1	-1	2	.	.
Cc1c(Cl)cccc1NC(=O)CNC(=O)Cc1c[nH]c2ccccc12	5	102	0	0	0	33*	3	0
Cc1ccnc(NS(=O)(=O)c2cccc3nsnc23)c1	0	104	0	0	0	20*	2	1
CCC(c1nnnn1C(C)C)N1CCN(C2CCCC2)CC1 (stereo not given)	-2	.	1	0	-3	74*	-3	0
CC(C)CN1C(=O)C[C@@]2(C(=O)N(C)c3ccc(NC(=O)C(F)(F)F)cc32)C1c1ccccc1 (stereo not given in full)	-1	.	-5	0	.	-5	.	.
O=C(Cc1ccccc1)NC1CCCCC1	3	.	3	0	-1	2	.	.
SMILES	rCAG binder	Pemphigus Ab inh	ADAM17 inh	proKLK7 act	MPTP inh	ADAM10 inh	ADAM10 confirm	ADAM17 ctr
Cc1ccc(C(=O)N2CCN(S(=O)(=O)N3CCCCCC3)CC2)cc1	-5	.	-2	0	1	-1	.	.
CC1CCCN(C(=O)c2ccc(Br)c(S(=O)(=O)N3CCOCC3)c2)C1 (stereo not given)	2	101	2	1	-1	-12	.	.
COc1ccc(S(=O)(=O)Nc2cc(OC)c(NC(=O)c3ccco3)cc2OC)cc1	14	107	8	0	0	21*	1	0
COc1ccc(CNC(=O)C[C@@H]2C[C@H]3c4cc(NC(=O)C5CCC5)ccc4O[C@H]3[C@@H](CO)O2)cc1	4	103	-5	1	-1	-11	.	.
C[C@]12Cc3ccccc3C1CC1=N[C@@H](c3ccc(C(F)(F)F)cc3)O[C@@]13C[C@@H]2C(=O)N3Cc1ccncc1 (stereo not given in full)	1	.	-7	0	.	-27	.	.
O=C(NCc1ccccc1)[C@H]1CCCN1C(=O)[C@H]1CCCN1C(=O)c1ccc(OC(F)(F)F)cc1	-2	.	-5	0	.	-2	.	.
CC/C=C\[C@H](O)[C@H](O)C1=C(C)C(=O)[C@]2(O1)C(=O)N[C@@](OC)(C(=O)c1ccccc1)C2O (stereo not given in full)	6	102	-7	0	0	63*	7	3
COc1ccc(CN(C2CCCCC2C)S(=O)(=O)c2ccc(S(=O)(=O)N(C)C)cc2)cc1OC (stereo not given)	3	.	5	0	-1	22*	8	2
COC(=O)[C@]12C[C@H](CC(=O)NCCc3ccccc3OC)C(=O)N(CCc3ccc(OC)c(OC)c3)C1=C[C@H](COCc1ccccc1)O[C@@H]2C	3	.	8	1	.	21*	2	1

Screening results: PubChem, several laboratories
